KKLEB cytotox: cytotoxicity in KKLEB CF airway cells, primary screen, cytotoxicity control for CF NF-kB inhibitor project, cell-based, uHTS, fluorescence assay plates; KKLEB CF airway cells viability, ATPlite luminescence, overnight; hits give low values; cells stimulated with P. aeruginosa culture filtrate; activity change (cytotoxicity), % at 5 µM; actives 0.36% (n = 360,000); AID 602141, 2011;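 active = corrected activity change at or below -50% at 5 µM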
ABHD5 PLIN5 PPI: ABHD5-PLIN5 interaction inhibitors, primary screen, cell lysate, split luciferase complementation, luminescence. Split G. princeps luciferase complementation, 4 h. actives 0.78% (n = 360,000). inhibition, % at 4 µM;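 active = inhibition above the mean inhibition across every tested compound plus 3 SD, cut at about 22% in these data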;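 also: 0% = DMSO only wells and the 100% control is not disclosed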
HIF-2a block: HIF-2a reporter inhibitors, primary screen, luminescence, 786-0 RCC cells; inhibition, % at 18.8 µM; actives 0.72% (n = 360,000); 786-0 RCC cells HIF-2a reporter, luciferase luminescence, overnight;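 active = inhibition of the luminescence signal of 40% or more relative to plate controls, in a single-dose primary screen at 18.75 µM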
CF NFkB block: inhibitors of PAF-induced NF-kB signaling, primary screen, cell-based, GFP fluorescence, uHTS; actives 0.86% (n = 360,000); inhibition, % at 5 µM; KKLEB NF-kB-GFP reporter, GFP fluorescence overnight; AID 588850, 2011;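 active = at least 50% inhibition at 5 µM, scaled per plate between neutral and stimulator controls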;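 also: PAF is a Pseudomonas aeruginosa culture filtrate used as stimulus; plate controls were PAF-stimulated DMSO wells for no effect and unstimulated DMSO wells for full effect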
Mdm2-MdmX inh: inhibitors of human Mdm2-MdmX association, primary screen, cell-based, luminescence, split luciferase, SaOS-2, uHTS | Protein Mdm4 (Homo sapiens) + E3 ubiquitin-protein ligase Mdm2 (Homo sapiens), … | SaOS-2 split-luciferase Mdm2/MdmX complementation | inhibition, % at 8 µM | actives 3% (n = 330,000);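 active = inhibition of at least 50% at 8 µM in the primary screen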
Target sequence (O15151 whole entry, looked up): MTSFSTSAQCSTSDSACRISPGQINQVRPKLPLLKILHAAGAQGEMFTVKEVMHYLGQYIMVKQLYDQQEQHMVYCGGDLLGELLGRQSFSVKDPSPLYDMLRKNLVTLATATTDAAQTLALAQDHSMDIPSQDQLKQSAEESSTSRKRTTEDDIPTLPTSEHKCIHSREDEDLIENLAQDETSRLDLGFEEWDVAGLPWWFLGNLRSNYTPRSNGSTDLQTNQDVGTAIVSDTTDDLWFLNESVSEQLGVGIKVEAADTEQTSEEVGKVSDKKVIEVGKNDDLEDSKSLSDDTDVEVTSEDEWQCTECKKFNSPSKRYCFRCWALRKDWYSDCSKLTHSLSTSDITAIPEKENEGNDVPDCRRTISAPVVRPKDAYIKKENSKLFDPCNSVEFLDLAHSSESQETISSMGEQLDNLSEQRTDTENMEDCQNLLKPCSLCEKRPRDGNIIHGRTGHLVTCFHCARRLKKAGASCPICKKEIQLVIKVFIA
Target sequence (Q00987 whole entry, looked up): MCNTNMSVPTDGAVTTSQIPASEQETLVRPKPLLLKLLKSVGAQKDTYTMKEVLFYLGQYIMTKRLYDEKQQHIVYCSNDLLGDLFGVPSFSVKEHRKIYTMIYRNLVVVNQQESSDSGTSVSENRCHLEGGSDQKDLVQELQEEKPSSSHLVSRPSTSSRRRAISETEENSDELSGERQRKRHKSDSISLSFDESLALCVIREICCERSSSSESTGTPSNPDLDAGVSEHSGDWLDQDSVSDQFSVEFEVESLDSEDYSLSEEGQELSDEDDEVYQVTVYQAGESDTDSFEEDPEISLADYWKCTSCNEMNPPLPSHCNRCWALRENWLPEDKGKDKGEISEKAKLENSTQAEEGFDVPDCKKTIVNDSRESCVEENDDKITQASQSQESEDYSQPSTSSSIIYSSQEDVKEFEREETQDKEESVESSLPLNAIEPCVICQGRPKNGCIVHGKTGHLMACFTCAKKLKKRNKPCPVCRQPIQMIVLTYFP
Peg3 promoter: Peg3 promoter-driven luciferase inhibitors, primary screen, cell-based, HeLa, luciferase luminescence; actives 1.7% (n = 360,000); inhibition, % at 20 µM; AID 588405, 2011; HeLa PEG-Prom luciferase reporter, overnight;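 active = inhibition of at least 50% at 20 µM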
Mdm2 MdmX conf: Mdm2-MdmX complex disruptors, retested hits, confirmation, luminescence, single concentration; Mdm2-MdmX binding, luminescent assay; actives 55% (n = 10,000); inhibition, % at 8 µM; shares compounds with Mdm2-MdmX inh; AID 489028, 2010; in the data active = inhibition above about 40%
Full FLuc ctr: full-length luciferase signal inhibition, confirmation, counter-screen for Mdm2/MdmX interaction inhibitor project, cell-based, single concentration, SaOS-2. shares compounds with Mdm2-MdmX inh. SaOS-2 full-length luciferase counterscreen, luminescence. inhibition, % at 8 µM. actives 77% (n = 6,200);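 active = mean inhibition at 8 µM reaching about 37%, which flags the compound as non-specific, limit read from the data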;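 also: p53-null SaOS-2 cells with luciferase driven by a doxycycline-inducible promoter; compound on cells about two nights before reading with doxycycline added after day one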
Active calls of the source: *; . = no result shown. Most compounds without a hit are left out; they make up all but 4.6% or so of the library.

SMILES	KKLEB cytotox	ABHD5 PLIN5 PPI	HIF-2a block	CF NFkB block	Mdm2-MdmX inh	Peg3 promoter	Mdm2 MdmX conf	others
CCCN(C(=O)c1ccccc1Cc1ccccc1)C1CCS(=O)(=O)C1 (stereo not drawn)	13.3	5.5	12.6	10.0	15.8	-3.7	.
O=C(c1ccc(S(=O)(=O)Cc2ccccc2F)c([N+](=O)[O-])c1)N1CCCC1	-7.3	2.5	0.2	16.3	27.9	8.4	.
N=c1c(C(=O)NC2CCCCC2)cc2c(=O)n3ccccc3nc2n1Cc1ccco1	-7.9	20.9	18.6	7.9	55.6*	-0.3	44.1*	Full FLuc ctr=33.2
COc1ccc(COc2ccsc2C(=O)Nc2ccc(Cl)c(Cl)c2)cc1	-66.3*	-3.7	-47.3	44.0	76.4*	31.6	6.5
CCC(C)Sc1ccc(-c2nc3cc(C)ccn3c2NC2CCCCC2)cc1 (stereo not drawn)	-35.1	-13.4	-231.6	38.8	85.2*	-137.0	-42.0
O=C(NNc1c2ccccc2nc2ccccc12)c1ccc(O)cc1	-7.1	16.5	-7.5	-99.6	27.7	-1.2	.
CCN(CC(=O)Nc1ccc2c(c1)OCCO2)C(=O)COc1ccc(C(C)=O)cc1	10.5	0.4	4.1	-17.5	.	-0.8	.
c1ccc(-n2ncc3c(N4CCCCC4)ncnc32)cc1	-37.3	-6.2	15.2	-18.7	50.8*	-2.6	53.5*	Full FLuc ctr=160.1*
Cc1c(Cc2ccc3c(c2)OCO3)sc(NC(=O)C(C)(C)C)c1C#N	-6.3	11.3	-28.5	21.1	57.6*	21.7	36.0
Cc1c(N=C2N=C(NC(=O)NC(C)(C)C)c3ccccc32)c(=O)n(-c2ccccc2)n1C	-7.7	-4.0	6.9	16.3	9.3	20.5	.
CC1(c2ccccc2)CC(C)(C)n2c(O)c(C3=NC(=S)NC3=O)c3cccc1c32 (stereo not drawn)	-25.4	-9.1	10.4	19.9	67.8*	41.9	24.9
CCN1/C(=C/C(C)=C/c2sc3ccccc3[n+]2CC)Sc2ccccc21	-43.4	13.9	95.2*	6.0	97.4*	104.0*	100.2*	Full FLuc ctr=15.4
CC(=O)Nc1ccc2nc(NC(=O)c3ccco3)sc2c1	2.9	10.3	-173.2	-1.7	-43.4	-208.3	.
C=CC[C@H](CC(=O)N(CCO)Cc1ccccc1)C(=O)NC[C@H](OC(=O)[C@@H](CC=C)Cc1ccc(F)cc1)c1ccccc1	-5.4	1.5	-2.5	28.4	70.7*	59.6*	39.0
COc1ccc(-c2c(C(=O)c3ccccc3)[nH]c(N)c2C(=O)NC2CC2)cc1OC	.	-1.5	-69.2	.	.	.	.
CCc1cccc(NS(=O)(=O)c2ccc3c(c2)N(C)CCO3)c1	10.4	-8.5	13.8	-21.1	19.3	11.7	.
COC(=O)c1ccc(CSc2nnc(Nc3ccccc3OC)s2)o1	.	.	.	.	61.7*	.	57.4*	Full FLuc ctr=83.8*
O=C(Nc1ccnn1C1CCN(Cc2ccc(O)c(Cl)c2)CC1)C1CCCC1	-10.1	-10.1	1.9	16.4	8.5	9.8	.
COc1ccc(Cl)cc1C(Nc1cccnc1)c1ccc2cccnc2c1O (stereo not drawn)	-43.6	23.0*	31.5	11.0	67.5*	34.7	63.0*	Full FLuc ctr=43.7*
O=C(CCS(=O)(=O)c1ccccc1)Nc1nc(-c2ccccn2)cs1	13.3	7.0	0.9	18.5	70.4*	18.3	35.0	Full FLuc ctr=48.4*
CCC(=O)Nc1nonc1-c1nc2ccccc2n1Cc1cccc2ccccc12	-0.9	-2.2	10.6	-0.3	64.0*	9.5	69.8*	Full FLuc ctr=109.3*
CCN(CC)CCCNC(=O)c1ccc2c(Cl)c3c(nc2c1)CCCC3	3.5	8.8	22.3	3.4	84.1*	61.2*	49.4*	Full FLuc ctr=30.8
COc1cccc(S(=O)(=O)N(C)C[C@@H]2OCc3cnnn3CCCC(=O)N([C@H](C)CO)C[C@@H]2C)c1	-1.0	-3.7	9.8	-11.9	.	-2.9	.
Nc1ccc(N2CCCCC2)cc1N1CCCCC1	2.8	-8.2	-1.5	37.3	80.4*	-6.1	19.9
COc1ccc(-c2cc(C(=O)O)c(C)o2)cc1OC	3.5	7.5	12.4	-11.6	-37.5	29.8	.
SMILES	KKLEB cytotox	ABHD5 PLIN5 PPI	HIF-2a block	CF NFkB block	Mdm2-MdmX inh	Peg3 promoter	Mdm2 MdmX conf	others
CCOC(CCNC(=O)c1cc2c(=O)[nH]c3ccccc3c2s1)OCC	5.8	-6.0	1.9	-0.7	-7.5	8.1	.
CCNC(=O)C1(C)CCN(C(=O)c2cc(F)ccc2C)C1 (stereo not drawn)	1.9	5.0	4.2	4.4	.	-8.1	.
Nc1c(C(=O)NCc2ccccc2)c2nc3ccccc3nc2n1CCCN1CCOCC1	4.5	12.2	7.7	-30.7	17.5	30.0	.
CCOC(=O)c1sc2ncn(CC(=O)Nc3cc(C)on3)c(=O)c2c1C	-1.9	-9.3	-5.7	0.6	55.0*	3.2	-9.6
Cc1nnc2c3ccccc3c(-c3ccc(O)cc3)nn12	3.4	4.5	-23.6	-112.7	66.5*	-32.0	32.5	Full FLuc ctr=61.8*
Cc1nn(C)cc1C(=O)Nc1cc(Oc2ccc(Cl)cc2)cc([N+](=O)[O-])c1	-19.2	-4.7	11.0	17.8	21.3	28.2	.
N#Cc1c(N)nc(-c2ccccc2)nc1-c1ccccc1	1.4	-1.1	-6.3	-14.0	56.2*	6.1	3.1
CC(C)C[C@@H](CN)NC(=O)c1nc[nH]c1C(=O)N[C@@H](CC(C)C)C(=O)CNC[C@H](C)NC(=O)c1nc[nH]c1C(=O)N[C@@H](C)C(=O)O	2.0	-3.0	8.7	-1.9	.	-4.5	.
O=C(O)C1C=CC(C(=O)O)c2ccccc21 (stereo not drawn)	-8.0	0.8	11.2	5.8	.	4.8	.
O=C(NNC(=O)c1cc(Br)ccc1O)c1csc(N2CCOCC2)n1	-11.3	4.8	5.4	1.3	64.2*	21.3	44.4*	Full FLuc ctr=58.6*

Bioassay records: PubChem BioAssay, several laboratories
